According to PubChem BioAssay (NCI):
This is part of a sample that, as a whole, favours compounds with a hit. Of some 79,000 tested, about 15% had one in any assay. Cut-off read from the data, not from the text of the source: active = growth inhibition above about 70%; inactive = the rest.

Assays:
[1] = NCI Yeast Anticancer Drug Screen. Data for the rad50 strain (AID 155);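 note: 0% = growth of vehicle-only cultures of the same strain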; details: S. cerevisiae rad50 strain growth inhibition; at 50.0 µM; active compounds read high
Method in brief: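 DNA repair mutant yeast, compound exposure, growth read-out; inhibition is taken relative to vehicle.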

[2] = NCI Yeast Anticancer Drug Screen. Data for the mec2-1 strain (AID 157); details: S. cerevisiae mec2-1 strain, at 50.0 µM, active compounds read high
Method in brief: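 Yeast mec2-1 mutant treated with compound. Readout: growth inhibition vs vehicle controls.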

[3] = NCI Yeast Anticancer Drug Screen. Data for the sgs1 mgt1 strain (AID 161);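 note: 0% = growth of cultures given vehicle only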; details: S. cerevisiae sgs1 mgt1 strain, at 50.0 µM, active compounds read high
Method in brief: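 Genetically altered yeast, compound exposure, growth inhibition relative to vehicle.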

[4] = NCI Yeast Anticancer Drug Screen. Data for the cln2 rad14 strain (AID 165);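 note: 0% = growth equal to vehicle treated cultures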; details: S. cerevisiae cln2 rad14 strain, at 50.0 µM, active compounds read high
Method in brief: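 cln2 rad14 yeast strain; compound exposure; growth inhibition read vs vehicle controls.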

[5] = NCI Yeast Anticancer Drug Screen. Data for the bub3 strain (AID 167); details: S. cerevisiae bub3 mutant strain, at 50.0 µM, active compounds read high
Method in brief: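 In this screen, a yeast mutant lacking normal mitotic checkpoint function is challenged with compound. Relative growth versus vehicle gives the inhibition value.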

[6] = NCI Yeast Anticancer Drug Screen. Data for the mlh1 rad18 strain (AID 175); details: S. cerevisiae mlh1 rad18 strain growth inhibition; at 50.0 µM; active compounds read high
Method in brief: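 Yeast w/ defined DNA-repair lesions; compound exposure; growth vs vehicle controls → % inhibition.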

Measured: growth inhibition

CC1=NN(c2ccccc2)C(=O)CC1
inactive: [1] -3.65% | [2] -8.8% | [3] 26.5% | [4] 16.6% | [5] 16.3% | [6] 5.05%

CS(=O)(=O)c1nc2ncnc(N)c2[nH]1
inactive: [1] -6.2% | [2] -18.1% | [3] -6.3% | [4] -22.4% | [5] -27.1% | [6] -4.75%

CC[n+]1c(COCCOc2ccccc2)sc2cc3c(cc21)OCO3
inactive: [1] -23.4% | [2] -11.4% | [3] -0.35% | [4] 12% | [5] 2.55% | [6] -18.1%

COc1ccc(CCNC(=S)N/C=C(\C#N)S(=O)(=O)c2ccc(C)cc2)cc1OC
inactive: [1] 6% | [2] -0.6% | [3] 4.55% | [4] 3.45% | [5] -19.8% | [6] -11.6%

COC(=O)c1cc2c(o1)Sc1ccccc1NC2=O
inactive: [1] -4.3% | [2] -29.9% | [3] -12.6% | [4] 3.65% | [5] -8.55% | [6] 10.7%

NC(=O)N/N=C/c1ccc(Cl)cc1Cl
inactive: [1] -3.7% | [2] -5.55% | [3] -8.25% | [4] -1.65% | [5] 4.8% | [6] -13.6%

COc1ccc(OC)c(/C=C2/C(=O)N(c3ccccc3)N=C2C)c1
inactive: [1] -7.55% | [2] -1.25% | [3] 5.6% | [4] -1.85% | [5] 15.5% | [6] 4.75%

Cc1cccc(N=Cc2ccc(N(CCC#N)S(=O)(=O)c3ccccc3)cc2C)c1
inactive: [1] -34.5% | [2] -16.6% | [3] -54.9% | [4] -8.35% | [5] -10.9% | [6] -9.2%

O=C1c2ccccc2-c2c1c1ccccc1c(=O)n2Cc1ccco1
inactive: [1] 16.1% | [2] -29.2% | [3] -2.8% | [4] 8.85% | [5] -11.2% | [6] -18.9%

CCN(CC)CCCNc1nc2ccccc2c2c1ncn2CC(C)C
inactive: [1] -51% | [2] 5.4% | [3] -20.8% | [4] 27.1% | [5] 13.2% | [6] 6.35%

CSC(=NCCN=C(NS(=O)(=O)c1ccc(Cl)cc1)SC)NS(=O)(=O)c1ccc(Cl)cc1
inactive: [1] 5.95% | [2] -5.3% | [3] 7.15% | [4] 1.5% | [5] 4.15% | [6] 5.8%

CCOC(=O)C(CS(=O)(=O)N(CC)CC)NC(=O)c1ccccc1 (stereo unspecified)
inactive: [1] -1.4% | [2] -10.6% | [3] 2.9% | [4] -10.8% | [5] 5.15% | [6] -18.6%

O=C1C[C@@H]2CCCC[C@@H]2C12SCCS2
inactive: [1] -10.9% | [2] -18.6% | [3] -6.95% | [4] 13.8% | [5] -9.45% | [6] -5.25%

O=CNC1(CO)CCCCC1
inactive: [1] -2.4% | [2] -3.4% | [3] -7.05% | [4] -38.8% | [5] -18.1% | [6] 7.9%

Cc1nn(C(=O)c2cccnc2)c(-c2ccccc2)c1N=Nc1ccc(S(=O)(=O)Nc2ncccn2)cc1
inactive: [1] 23.7% | [2] 18.4% | [3] 31.4% | [4] 33% | [5] 0.7% | [6] 42.5%

O=C(OC1CC2CCC23CCC13)c1ccccc1 (stereo unspecified)
inactive: [1] -1.35% | [2] 6.1% | [3] 10.2% | [4] -7.6% | [5] -37.5% | [6] -18.9%

Nc1ncnc2c1nnn2CCCCCC(=O)O
inactive: [1] -6.25% | [2] 27.8% | [3] 21.8% | [4] -7.95% | [5] 11.8% | [6] -13.9%

CC1=CC(C)(C)NC(=S)N1c1cccc2c(S(=O)(=O)O)cccc12
inactive: [1] 5.05% | [2] -20.8% | [3] -11.2% | [4] -32.3% | [5] 4.55% | [6] 6.3%

O=C1CCCC2=C1C(c1ccc(Cl)c(Cl)c1)C1=C(CCCC1=O)O2
inactive: [1] 1.05% | [2] 7.05% | [3] -7.25% | [4] -18.5% | [5] 12.6% | [6] 6.45%

O=C(O)C1=NN(c2ccc(S(=O)(=O)O)cc2)C(=O)C1N=Nc1ccc(S(=O)(=O)O)cc1 (stereo unspecified)
inactive: [1] 7.3% | [2] -0.6% | [3] 17.1% | [4] 16.9% | [5] -1% | [6] 13%

O=C1Nc2cc(Cl)ccc2N=CC1NC(=O)C(c1ccccc1)c1ccccc1Cl (stereo unspecified)
inactive: [1] -33.1% | [2] -11.6% | [3] -6.15% | [4] -15.9% | [5] -6.8% | [6] -17.8%

Nc1ccc(C(=O)O)c([N+](=O)[O-])c1
inactive: [1] 0.7% | [2] -2.45% | [3] -0.5% | [4] -30.9% | [5] -11.7% | [6] -2.1%

O=C(CCc1cc(-c2ccc(F)cc2)n[nH]1)N(Cc1ccccc1)Cc1ccccc1
inactive: [1] -20.1% | [2] 11.2% | [3] -27.8% | [4] 2.25% | [5] -20.2% | [6] -9%

O=C1NC2=NN=C(c3ccc(Br)cc3)CN2NC12c1ccccc1-c1ccccc12
inactive: [1] -21.6% | [2] -15.8% | [3] -13.8% | [4] 21.6% | [5] -14.2% | [6] 4.2%

CCCCOC(=O)OCCOCCOC(=O)OCCCC
inactive: [1] -7.75% | [2] 3.1% | [3] 2.6% | [4] -70.8% | [5] -9.2% | [6] 0.35%

COc1ccc(CN2C(=S)SC(c3ccc(Cl)cc3)N2c2ccc(OC)cc2)cc1 (stereo unspecified)
inactive: [1] -25.1% | [2] -19.6% | [3] -9.2% | [4] -37% | [5] -1.35% | [6] -19.8%

c1cc2nc(c1)CSCCCCCCCSC2
inactive: [1] 2.05% | [2] 45% | [3] 30.2% | [4] -3.45% | [5] 52.4% | [6] 23.2%

CSc1ccc2c(c1)Cc1cc(N)ccc1-2
inactive: [1] 3.9% | [2] 10.6% | [3] 12.1% | [4] 3.4% | [5] -26.7% | [6] 10.8%

O=C1C(Nc2ccccc2)=C(c2ccccc2)C(=O)N1c1ccccc1
inactive: [1] 1.15% | [2] -7.55% | [3] 0.7% | [4] -46.2% | [5] -11.8% | [6] -10.8%

O=C(CCBr)Nc1ccccc1
inactive: [1] 11.1% | [2] -15.2% | [3] -7.15% | [4] -38.2% | [5] -7.35% | [6] -26.4%

CC1CCCN(P(c2ccccc2)N2CCCC(C)C2)C1 (stereo unspecified)
inactive: [1] 25% | [2] 4.6% | [3] 16.4% | [4] 15.4% | [5] 26% | [6] 13%

Cc1cc2ccccc2c(Br)c1C
inactive: [1] 5% | [2] 4.95% | [3] 26% | [4] -36.8% | [5] -4.35% | [6] 4.7%

CCN(CC)C(=O)c1cccc(N)c1
inactive: [1] 12.6% | [2] -11.3% | [3] 11.5% | [4] 11% | [5] 25.3% | [6] 14%

CC(=O)[CH-]C(=O)Nc1ccccc1.CC(=O)[CH-]C(=O)Nc1ccccc1.CC[O-].CC[O-].[Ti+4]
inactive: [1] -16.4% | [2] 14.3% | [3] 11.3% | [4] 21% | [5] 12.8% | [6] 12.7%

O=C1c2ccccc2C(=O)N1CC1(C(=O)O)NCCS1(=O)=O (stereo unspecified)
inactive: [1] 3.3% | [2] -7.5% | [3] -22.3% | [4] 26.8% | [5] -48.9% | [6] 10.1%

O=C1COCCO1
inactive: [1] 2.45% | [2] -8.55% | [3] 6.45% | [4] -14% | [5] -6.55% | [6] -19.5%

CN(CCS)C(=N)N
inactive: [1] 4.75% | [2] -14.9% | [3] 2.55% | [4] 7.8% | [5] -0.65% | [6] -11.4%

NC(CC1C(=O)Nc2ccccc21)C(=O)O (stereo unspecified)
inactive: [1] -32.5% | [2] -14.9% | [3] -11.3% | [4] -60.6% | [5] -0.8% | [6] -8.9%

O=C(O)c1c(Br)c(Br)c(Br)c(Br)c1C(=O)Nc1ccc([N+](=O)[O-])cc1
inactive: [1] -14.6% | [2] 2.65% | [3] 3.35% | [4] 4.75% | [5] 3.15% | [6] -1.05%

COc1ccc(N)c(OC)c1
inactive: [1] -30.6% | [2] -37% | [3] -90% | [4] 12.9% | [5] -39.6% | [6] -34%

Cc1ccc(O)c(C)n1
inactive: [1] 4.2% | [2] 14% | [3] 0.15% | [4] 7% | [5] -0.2% | [6] -2.9%
